Assay results taken from the supplement of paper PMC10933113.

Each compound was assayed on KeratinoSens (HaCaT ARE-luciferase) cells (assay: Nrf2/ARE luciferase activation call in qHTS KeratinoSens assay (1 = active, 0 = inactive)).

Row | Structure (SMILES) | Nrf2/ARE luciferase activation call
1 | CCCCn1cc[n+](C)c1.O=S(=O)([O-])C(F)(F)F | not active ARE inducer (skin sensitizer alert) (inactive)
2 | CCCc1nn(C)c2c(=O)[nH]c(-c3cc(S(=O)(=O)N4CCN(C)CC4)ccc3OCC)nc12.O=C(O)CC(O)(CC(=O)O)C(=O)O | not active ARE inducer (skin sensitizer alert) (inactive)
3 | CO[C@@H]1COCC[C@@H]1[NH2+][C@@H]1CC[C@@](C(=O)N2CCc3ncc(C(F)(F)F)cc3C2)(C(C)C)C1.O=C([O-])CCC(=O)O | not active ARE inducer (skin sensitizer alert) (inactive)
4 | COc1cc(N)c(Cl)cc1C(=O)NC1CCN(Cc2ccccc2)CC1.O=C(O)/C=C\C(=O)O | not active ARE inducer (skin sensitizer alert) (inactive)
5 | CC(=O)c1ccc2c(c1)N(CCCN(C)C)c1ccccc1S2.O=C(O)/C=C\C(=O)O | not active ARE inducer (skin sensitizer alert) (inactive)
6 | CN(C)CCN(Cc1ccccc1)c1ccccn1.O=C(O)CC(O)(CC(=O)O)C(=O)O | not active ARE inducer (skin sensitizer alert) (inactive)
7 | CCCCCCCCn1cc[n+](C)c1.O=S(=O)([O-])C(F)(F)F | not active ARE inducer (skin sensitizer alert) (inactive)
8 | CN(C)CC[C@@H](c1ccc(Br)cc1)c1ccccn1.O=C(O)/C=C\C(=O)O | not active ARE inducer (skin sensitizer alert) (inactive)
9 | Cc1occc1C(=O)Nc1ccc(C(=O)N2CCC(F)(F)/C(=C\C(=O)N3CCC(N4CCCCC4)CC3)c3ccccc32)cc1.Cc1occc1C(=O)Nc1ccc(C(=O)N2CCC(F)(F)/C(=C\C(=O)N3CCC(N4CCCCC4)CC3)c3ccccc32)cc1.O=C(O)/C=C/C(=O)O | not active ARE inducer (skin sensitizer alert) (inactive)
10 | C[C@@H](CN(C)C)CN1c2ccccc2Sc2ccccc21.C[C@@H](CN(C)C)CN1c2ccccc2Sc2ccccc21.O=C(O)[C@@H](O)[C@@H](O)C(=O)O | not active ARE inducer (skin sensitizer alert) (inactive)
11 | CCCC[n+]1ccccc1.O=S(=O)([O-])C(F)(F)F | not active ARE inducer (skin sensitizer alert) (inactive)
12 | O=C(O)c1ccc2ccccc2c1O.OCc1cc(C(O)CNCCCCCCOCCCCc2ccccc2)ccc1O (centres undefined) | not active ARE inducer (skin sensitizer alert) (inactive)
13 | CCCc1nc(C)c2c(=O)nc(-c3cc(S(=O)(=O)N4CCN(CC)CC4)ccc3OCC)[nH]n12.O=C(O)CC(O)(CC(=O)O)C(=O)O | not active ARE inducer (skin sensitizer alert) (inactive)
14 | CCOc1cc(N)c(Cl)cc1C(=O)NCC1CN(Cc2ccc(F)cc2)CCO1.O=C(O)CC(O)(CC(=O)O)C(=O)O (centres undefined) | not active ARE inducer (skin sensitizer alert) (inactive)
15 | CCC(C(=O)OCCOCCN(CC)CC)c1ccccc1.O=C(O)CC(O)(CC(=O)O)C(=O)O (centres undefined) | not active ARE inducer (skin sensitizer alert) (inactive)
16 | Nc1c2c(nc3ccccc13)CCCC2O.O=C(O)/C=C\C(=O)O (centres undefined) | not active ARE inducer (skin sensitizer alert) (inactive)
17 | C[C@@H](C1=C(CCN(C)C)Cc2ccccc21)c1ccccn1.O=C(O)/C=C\C(=O)O | not active ARE inducer (skin sensitizer alert) (inactive)

Row | Structure (SMILES) | Nrf2/ARE luciferase activation call
18 | O=C(O)/C=C\C(=O)O.O=C(O)/C=C\C(=O)O.c1cc(CN2CCCCC2)cc(OCCCNc2nc3ccccc3s2)c1 | not active ARE inducer (skin sensitizer alert) (inactive)
19 | CN1Cc2c(N)cccc2C(c2ccccc2)C1.O=C(O)/C=C\C(=O)O (centres undefined) | not active ARE inducer (skin sensitizer alert) (inactive)
20 | CCC[N+]1(C)CCCC1.O=S(=O)([O-])C(F)(F)F | not active ARE inducer (skin sensitizer alert) (inactive)
21 | C[C@H](N)[C@H](O)c1cccc(O)c1.O=C(O)[C@@H](O)[C@@H](O)C(=O)O | not active ARE inducer (skin sensitizer alert) (inactive)
22 | NC(CO)(CO)CO.O=C(c1ccccc1)c1ccc2n1CC[C@H]2C(=O)O | not active ARE inducer (skin sensitizer alert) (inactive)
23 | NC[C@H](O)c1ccc(O)c(O)c1.O=C(O)C(O)C(O)C(=O)O.O=C(O)C(O)C(O)C(=O)O | not active ARE inducer (skin sensitizer alert) (inactive)
24 | CN1CCC[C@@H]1CCO[C@](C)(c1ccccc1)c1ccc(Cl)cc1.O=C(O)/C=C/C(=O)O | not active ARE inducer (skin sensitizer alert) (inactive)
25 | CN(C)CCOc1ccccc1Cc1ccccc1.O=C(O)CC(O)(CC(=O)O)C(=O)O | not active ARE inducer (skin sensitizer alert) (inactive)
26 | O=C(O)/C=C/C(=O)O.OCCOCCN1CCN(C2=Nc3ccccc3Sc3ccccc32)CC1.OCCOCCN1CCN(C2=Nc3ccccc3Sc3ccccc32)CC1 | not active ARE inducer (skin sensitizer alert) (inactive)
27 | COCCc1ccc(OCC(O)CNC(C)C)cc1.COCCc1ccc(OCC(O)CNC(C)C)cc1.O=C(O)[C@H](O)[C@@H](O)C(=O)O (centres undefined) | not active ARE inducer (skin sensitizer alert) (inactive)
28 | O=C(O)/C=C/C(=O)O.c1ccc(C(O[C@H]2CCCN(CCc3ccc4c(c3)OCO4)C2)c2ccccc2)cc1 | not active ARE inducer (skin sensitizer alert) (inactive)
29 | CN1C(C)(C)CCCC1(C)C.O=C(O)[C@@H](O)[C@H](O)C(=O)O | not active ARE inducer (skin sensitizer alert) (inactive)
30 | CC(CN(C)C)CN1c2ccccc2CCc2ccccc21.O=C(O)/C=C\C(=O)O (centres undefined) | not active ARE inducer (skin sensitizer alert) (inactive)
31 | O=C(CCC1CCN(Cc2ccccc2)CC1)c1ccc2c(c1)NCCCC2.O=C(O)/C=C/C(=O)O | not active ARE inducer (skin sensitizer alert) (inactive)
32 | CCCCCC[n+]1ccccc1.O=S(=O)([O-])C(F)(F)F | not active ARE inducer (skin sensitizer alert) (inactive)
33 | CCN(CCCc1ccccc1)CCCc1ccccc1.O=C(O)CC(O)(CC(=O)O)C(=O)O | not active ARE inducer (skin sensitizer alert) (inactive)
34 | Cc1cc(C)[nH]c(=O)n1.O=C(Nc1ccc([N+](=O)[O-])cc1)Nc1ccc([N+](=O)[O-])cc1 | not active ARE inducer (skin sensitizer alert) (inactive)
